GBA activity: Glucocerebrosidase; AID 360, 2006; purified enzyme, resorufin glucoside fluorescence (screen aimed at inhibitors), 20 min; 1.1% of 48,000 active; Potency, µM; in the data active = potency below about 15 µM; inconclusive = mostly about 16 µM to 33 µM;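 note: the screen sought inhibitors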
Target sequence (P04062 whole entry, looked up): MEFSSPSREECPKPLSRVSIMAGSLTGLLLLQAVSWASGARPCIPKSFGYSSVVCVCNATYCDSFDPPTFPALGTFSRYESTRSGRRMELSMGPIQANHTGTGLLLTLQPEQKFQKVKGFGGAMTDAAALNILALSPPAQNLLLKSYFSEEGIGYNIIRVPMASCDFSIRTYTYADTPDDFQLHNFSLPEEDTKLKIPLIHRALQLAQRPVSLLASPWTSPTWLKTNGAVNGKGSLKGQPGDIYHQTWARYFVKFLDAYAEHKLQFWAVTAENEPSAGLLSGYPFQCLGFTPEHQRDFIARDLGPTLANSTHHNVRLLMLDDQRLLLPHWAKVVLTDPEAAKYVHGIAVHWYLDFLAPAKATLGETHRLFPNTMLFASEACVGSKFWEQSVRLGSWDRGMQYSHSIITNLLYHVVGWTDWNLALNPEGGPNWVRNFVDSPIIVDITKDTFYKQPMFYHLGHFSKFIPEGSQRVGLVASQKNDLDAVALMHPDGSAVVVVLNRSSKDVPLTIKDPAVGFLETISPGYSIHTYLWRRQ
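Compounds titrated against 0.2 nM normal enzyme, 30 uM resorufin beta-D-glucopyranoside substrate, citrate/phosphate buffer with taurocholate and tween-20, pH 5.9. Reaction ran 20 min at room temperature; fluorescence (Ex 548/Em 600) gave AC50.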
ERK AVP inh: qHTS Assay for Inhibitors of the ERK Signaling Pathway using a Homogeneous Screening Assay | HEK293-V1b, vasopressin-stimulated pERK AlphaScreen | Potency, µM (highest dose often 57.5 µM), hits mostly inhibitors | 0.99% of 72,000 active; note: nearly all actives have a fitted effect of over 55% in size
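HEK293 cells stably expressing V1b receptor, seeded overnight in 1% FBS, were treated with compounds for 30 min at 37C, then stimulated 5 min with 25 nM vasopressin; phospho-ERK read by AlphaScreen SureFire after lysis.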
FLuc inh: qHTS Assay for Inhibitors of Firefly Luciferase | Luciferin 4-monooxygenase (Photinus pyralis), P08659 | purified firefly luciferase, luminescence, 8 min | Potency, µM (titrated, usually from 57.1 µM), hits mostly inhibitors | 2.2% of 72,000 active | AID 411, 2009; note: nearly all actives have a fitted effect of over 40% in size
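Inhibition of light generation by firefly luciferase from ATP and luciferin was profiled with concentration-response curves per sample, ATP held at 10 uM within the enzyme's linear range. Plates were read by luminescence after an 8-minute ambient incubation.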
PK Bst: Pyruvate Kinase; purified pyruvate kinase, luminescence ATP production; ribose 5-phosphate activator present at AC10; Potency, µM; 1.2% of 51,000 active; AID 361, 2006; in the data active = potency below about 11 µM; inconclusive = mostly about 12 µM to 25 µM;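 the screen sought inhibitors and activators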
A number is an active result; – = inactive; ? = inconclusive; · = no result shown; [ ] = dose if it differs, or a comment. Only some compounds are listed: those with a hit (about 3.9% of all), similar ones and a draw of the others. Unless noted, calls come from the whole dose curve; as a rule, active = well fitted curve in the direction sought with a large enough effect; inconclusive = small, poorly fitted or top-dose-only effect, or another doubt; inactive = no such curve, though single readings can be large; an effect the other way counts as inactive or inconclusive.

SMILES	GBA activity	ERK AVP inh	FLuc inh	PK Bst
C=CCn1c2ccccc2c2nnc(SCCCn3c(=O)[nH]c4ccccc43)nc21	·	13µM	–	·
Cc1cc(C)c2cc(CN(CCO)C(=O)Nc3ccc(Cl)cc3)c(=O)[nH]c2c1	–	32µM	–	·
N#C/C(=C1/CCCCCN1)c1nc2ccccc2[nH]1	–	–	–	–
CC(=NCC(=O)O)c1ccccc1	·	–[11.5 µM]	–[11.4 µM]	·
FC(F)(F)c1cccc(Cl)c1	·	–	·	·
COc1ccc(C(=O)/C=C/N2CCCCC2)cc1OC	·	?	–	·
CC1(C)CNC(=O)c2sc(N3CCCCC3)nc2C1	–	–	2µM	–
O=C(Nc1nc(-c2ccccn2)cs1)c1ccc(Cl)s1	·	·	–	·
COc1ccc(NC(=O)c2ocnc2C)cc1OC	–	–	–	–
CN(C)c1ccc(C(=C2C=CC(=[N+](C)C)C=C2)c2ccc(N(C)C)cc2)cc1	·	10µM	·	·
CC(C)[C@@H](C)/C=C\[C@@H](C)[C@@H]1CC[C@H]2C3=CC=C4C[C@@H](O)CC[C@]4(C)[C@H]3CC[C@]21C	·	–[11.5 µM]	–[11.4 µM]	·
Clc1cccc(C=NC=Nc2cccc(Cl)c2)c1	·	–	2µM	·
COc1ccc(-c2noc(-c3cc(C)cc(C)c3)n2)cc1OC	·	–	–	·
CCCn1cnc2cc(NCc3ccccn3)ccc21	·	·	15.8µM	·
COc1ccc(C(=O)Nc2cc(OC)cc(OC)c2)cc1	·	–	4µM	·
c1ccc2c(c1)CCN(c1nc3cc4c(cc3s1)OCO4)C2	–	–	3.98µM	2.83
Cn1nc(-c2ccc(OCC(=O)Nc3cccnc3)cc2)c2ccccc2c1=O	·	32µM	–	–
Nc1ccc2c(c1)CCC2=O	–	–	13µM	–
CCN(CCCNC(=O)C1CCC(=O)N1Cc1ccc(F)cc1)c1cccc(C)c1 (centres undefined)	15	–	–	–
O=C(CCCn1c(=S)[nH]c2cc3c(cc2c1=O)OCO3)N1CCN(c2ccccc2F)CC1	·	–	–	–
Cc1cccc2sc(NC(=O)CNS(=O)(=O)c3ccc(Br)s3)nc12	–	20µM	–	–
c1ccc(-c2nc3ccccc3o2)nc1	–	–	–	·
Cn1c(=O)c(C(=O)COC(=O)c2cc(-c3ccccc3)nc3ccccc23)c(N)n(Cc2ccccc2)c1=O	·	–	·	·
CCC1=C2CC[C@H]3C(=O)N(CC)C(=O)[C@H]3[C@H]2[C@@]2(Cc3ccccc3)C(=O)N(CC3CC3)C(=O)N2C1=O	·	–	·	·
CS(=O)(=O)N1CCC2(CCN(c3ccccn3)CC2)CC1	·	–	–[11.4 µM]	·
SMILES	GBA activity	ERK AVP inh	FLuc inh	PK Bst
COc1ccc(/C=C(\C#N)C(N)=O)cc1OC	·	–[11.5 µM]	–[11.4 µM]	·
CC(C)CN1CCC2(CC1)CCN(C(=O)c1cnccn1)CC2	·	–	–[11.4 µM]	·
COc1ccc(N/C(N)=N/c2nc(CSc3ccc(C)cc3)cc(=O)[nH]2)cc1	9.71	–	–	–
O=c1cc(-c2ccccc2O)oc2c1ccc1ccccc12	·	–	–[11.4 µM]	·
CCCN1Cc2cccc(C(=O)Nc3cc(OC)cc(OC)c3)c2C1=O	·	–	–	–
COc1ccc(-n2c(=O)c(CCc3ccccc3)nc3cncnc32)cc1	·	–	–[11.4 µM]	·
COc1cccc(Cn2c(=O)cnc3cnc(Nc4ccccc4)nc32)c1	·	?	–[11.4 µM]	·
CN1CCN(c2ccccc2NC(=O)c2ccc(Br)o2)CC1	–	20µM	–	–
CCCn1cnc2cc(NCc3cccc(OC)c3O)ccc21	?	–	15.8µM	·
Cc1csc(NC(=O)Nc2cccc(Cl)c2)n1	·	–	7.9µM	·
O=C1CC(Sc2nnnn2C2CCCCC2)C(=O)N1c1ccccc1 (centres undefined)	–	–	16µM	·
Cc1nc2cnc(N3CCOCC3)nc2n(C[C@H]2CCCO2)c1=O	·	–	–[11.4 µM]	·
Cc1[nH]c2ccc(F)cc2c(=O)c1SC(F)(F)C(F)F	9.5	–	–	–
Cc1nnc(NC(=O)C2CCCO2)s1 (centres undefined)	–	–	–	–
Cc1nn(-c2ccccn2)c2nc(-c3cccs3)cc(C(=O)N3CCOCC3)c12	–	–	–	7.1
CCn1c(SCC(=O)Nc2ccc(N3CCOCC3)c(Cl)c2)nnc1-c1ccc(N)cc1	–	–	12.6µM	·
Cc1ccc(C)c(S(=O)(=O)N2CCC(c3nc4c(nnn4Cc4ccc(F)cc4)c(=O)[nH]3)CC2)c1	7.1	–	–	–
Nc1nc(-c2ccc3c(c2)OCCO3)cs1	?	–	25µM	–
Clc1ccc2c(c1)C1OCCC1C(c1ccco1)N2 (centres undefined)	–	–	16µM	9.6
Cc1nn(C(=O)c2cccs2)c(N)c1-c1ccccc1	·	·	16µM	·
CC(C)Nc1ncnc2c1cnn2-c1ccc(Cl)cc1	·	·	2.5µM	·
O=C(Nc1ccccc1)N1CCCC(c2nc(-c3cccs3)no2)C1 (centres undefined)	0.71	–	–	–

Compound activity from PubChem.
